Sampled rows, rich in hits. Any-hit rate of the full collection: about 4.7%.
D3 ag – D3 dopamine receptor (human) agonism | P35462 | D3R DiscoveRx beta-arrestin cells, luminescence, 90 min | max activation, % | 410,000 compounds, 0.58% hits | AID 652048; in the data active means max activation above about 30%
Target sequence (P35462 whole entry, looked up): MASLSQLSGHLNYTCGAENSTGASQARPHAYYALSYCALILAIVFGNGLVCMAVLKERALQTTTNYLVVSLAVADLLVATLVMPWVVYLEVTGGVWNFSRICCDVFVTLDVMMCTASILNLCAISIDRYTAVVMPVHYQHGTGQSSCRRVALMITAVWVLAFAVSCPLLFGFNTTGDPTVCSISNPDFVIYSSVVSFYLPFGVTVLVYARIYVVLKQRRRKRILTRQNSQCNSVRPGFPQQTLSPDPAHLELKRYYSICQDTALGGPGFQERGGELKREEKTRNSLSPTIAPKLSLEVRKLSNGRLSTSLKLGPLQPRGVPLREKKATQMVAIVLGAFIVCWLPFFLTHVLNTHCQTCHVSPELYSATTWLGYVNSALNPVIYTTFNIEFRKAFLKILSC
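Cells at 1500/well, incubated overnight, then treated with pinned compounds (dopamine as control) for 90 min at 37 degrees C. DiscoveRx reagent added for 30 - 60 minutes at room temperature; luminescence read.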
TGFb SMAD3 inh – TGF-b pathway inhibition | Potency, µM (highest dose often 46.1 µM), actives largely listed as inhibitors | HepG2 CAGA-GFP TGF-b/SMAD3 reporter, GFP fluorescence, 18 h; TGF-beta stimulated, 500 pg/mL final | 410,000 compounds, 1.2% hits; further: nearly all actives have a fitted effect of over 65% in size
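GFP signal (ex488/em500-530) from TGF-beta-stimulated HEPG2 CAGA-GFP cells, 500 pg/mL final, 18 h at 37 degrees C in DMEM plus 1% FBS, normalized to unstimulated and DMSO-stimulated controls.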
HepG2 tox – counter-screen for TGF-b inhibitors: cytotoxicity in HepG2 cells; HepG2 CAGA-GFP viability, ATP luminescence, 18 h; Potency, µM (series often up to 46.1 µM), usual class: cytotoxic; 410,000 compounds, 0.76% hits; AID 588856
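CellTiter-Glo luminescence gave cytotoxicity after 18 hours at 37 degrees C. The cells were HepG2 CAGA-GFP in 1% FBS DMEM, stimulated with 500 pg/mL TGF-beta after compound addition. %Activity was normalised to no-cell wells (complete cell-killing) and DMSO (no toxicity), and curves were fitted and classified.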
D3 antag – blocks the human D3 dopamine receptor; max response, negative = inhibition, %; AID 652054; 360,000 compounds, 2.5% hits; D3R cells, DiscoveRx beta-arrestin luminescence, antagonist mode; stronger effect = lower value; P35462; in the data active means max response below about -50%; inconclusive means no clear call, values can overlap the other calls
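Cells plated overnight at 1500 cells/well, then exposed to library compounds with dopamine controls for 90 minutes at 37 degrees C. DiscoveRx reagent added for 30–60 minutes at room temperature; luminescence read, quantitative HTS format.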
ATXN2 expr inh – ATXN2 expression inhibition | HEK-293 ATXN2-luciferase reporter, luminescence, 24 h | Potency, µM (highest dose often 57 µM), usual class: inhibitors | 360,000 compounds, 0.72% hits | AID 1745845; further: nearly all actives have a fitted effect of over 55% in size
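qHTS (up to 57 uM final) was run with 24 h compound exposure of reporter cells at 37 °C. Each well was multiplexed: SteadyGlo luminescence measured ATXN2-luciferase expression after a fluorogenic Gly-Phe-AFC viability readout (25 uM final).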
ATXN viability – viability counter-screen for ATXN expression inhibitors. S2 cells (HEK-293 line with an ATXN2-luciferase reporter) viability, CellTiter-Fluor protease fluorescence, 24 h. Potency, µM (top dose mostly 56.7 µM), hits mostly cytotoxic. 400,000 compounds, 0.49% hits. AID 651635; further: nearly all actives have a fitted effect of over 40% in size
Each line names hits and unclear results; the compound was inactive in the other large screens. Unless noted, the call rests on the fitted dose curve; in most records, active means well fitted curve in the direction sought with a large enough effect; inconclusive means small, poorly fitted or top-dose-only effect, or another doubt; inactive means no such curve, though single readings can be large; an effect the other way counts as inactive or inconclusive.

COc1ccccc1-c1cc2nc(-c3ccccc3)cc(N3CCN(C(=O)c4ccco4)CC3)n2n1	D3 ag 39, ATXN2 expr inh 13µM, ATXN viability inconclusive
COc1cccc2cc(-c3nc(-c4ccccc4)c(C)s3)c(=O)oc12	none (no result: D3 ag, D3 antag, ATXN2 expr inh, ATXN viability)
COc1cc(NC(=O)C[n+]2ccc(C(=O)c3ccccc3)cc2)cc(OC)c1	D3 antag -72
COc1ccccc1CNC(=O)CCCCn1c(=O)c2ccccc2n(Cc2ccccc2C)c1=O	none (no result: D3 antag)
COc1ccc(OC)c(CN2C[C@H](Sc3ccc(F)cc3)C[C@H]2C(=O)N(C)C)c1	none (no result: D3 ag, TGFb SMAD3 inh, HepG2 tox, D3 antag, ATXN2 expr inh)
COCc1ccc(CN2Cc3ccccc3OC(c3ccccc3OC)C2)o1 (centres undefined)	none (no result: D3 ag, TGFb SMAD3 inh, HepG2 tox, D3 antag, ATXN2 expr inh)
CCOC(=O)c1ccccc1NC(=O)c1nn(-c2ccc(C)cc2)c(=O)n(C)c1=O	none (no result: D3 antag)
Cc1ccc(-c2nnc(Nc3ccc(Cl)c(Cl)c3)c3ccccc23)cc1S(=O)(=O)NCCO	TGFb SMAD3 inh 11µM, ATXN2 expr inh inconclusive, ATXN viability inconclusive (no result: D3 antag)
CCCCCCCCCCCCc1ccc(S(=O)(=O)Nc2nncs2)cc1	none (no result: D3 ag, TGFb SMAD3 inh, HepG2 tox, D3 antag, ATXN viability)
CCCCCCSc1cc(-c2nc3cc(C)ccn3c2NC2CCCCC2)ccc1OC	TGFb SMAD3 inh inconclusive, ATXN viability inconclusive
COc1ccc2sc(-c3ccc(N(C)C)cc3)c(C#CCCO)c2c1	D3 ag 32
Cn1nnnc1Sc1ncnc2scc(-c3cc4ccccc4o3)c12	TGFb SMAD3 inh 2.5µM, HepG2 tox 4.5µM, ATXN2 expr inh 5.6µM, ATXN viability 13µM (no result: D3 ag, D3 antag)
COc1ccccc1-c1cccc([C@@H]2C[C@H]3[C@H](CON3C)CN2Cc2ccccc2)c1	TGFb SMAD3 inh inconclusive, ATXN viability inconclusive
COc1ccc(-c2cc3nc(CCl)[nH]c(=O)c3s2)cc1	TGFb SMAD3 inh inconclusive, HepG2 tox 22µM, ATXN2 expr inh 13µM
COc1ccc(C2c3ccc4ccccc4c3Oc3ncn(CCCO)c(=N)c32)cc1 (centres undefined)	TGFb SMAD3 inh inconclusive, ATXN2 expr inh 25.1µM (no result: ATXN viability)
CCCSC1=NC2(CCN(C(=O)NC3CCCCC3)CC2)N=C1c1ccc(Cl)cc1	none (no result: D3 antag)
Cc1ccc(NC(=O)c2ccc(OCC3CCCO3)cc2)c(C)c1 (centres undefined)	TGFb SMAD3 inh inconclusive
COc1cc(OC)c2ccc(=O)oc2c1C(CCN1CCOCC1)c1ccc2c(c1)OCO2 (centres undefined)	ATXN viability 8.9µM
CCN(CC)CCOC(=O)c1ccc(NC(=O)c2cc3c(s2)-c2ccccc2OC3)cc1	TGFb SMAD3 inh 11.2µM, HepG2 tox 10µM, ATXN2 expr inh inconclusive (no result: D3 antag)
O=C(NCCN1CCC(n2c(=O)[nH]c3ccccc32)CC1)c1ccc(C(F)(F)F)cc1C(F)(F)F	D3 antag -92, ATXN viability inconclusive (no result: TGFb SMAD3 inh, HepG2 tox)
CCn1c(=O)c([N+](=O)[O-])c(NCCN(C)C)c2ccccc21	D3 antag -59, ATXN viability inconclusive
CN(C)c1ccc(/C=C2\SC(=O)N(CCc3nnc(N)s3)C2=O)cc1	ATXN2 expr inh 4µM
CC(/C=C/C=C/c1ccccc1)=N\NC(=O)c1cccnc1	none (no result: ATXN viability)
CCN1CCN(C(=O)C2CCN(Cc3nc(-c4cccc(Cl)c4)oc3C)CC2)CC1	D3 antag -74
CN(C)CCCn1cnc2c(c1=N)C(c1ccccc1)c1ccc3ccccc3c1O2 (centres undefined)	TGFb SMAD3 inh inconclusive, ATXN viability inconclusive (no result: ATXN2 expr inh)
Cc1cc[n+](CC(=O)c2ccc(F)cc2)cc1	none (no result: D3 ag, D3 antag, ATXN2 expr inh, ATXN viability)
C[n+]1ccc(/C=C/c2ccc([N+](C)(C)C)cc2)c2ccccc21	TGFb SMAD3 inh 4.5µM (no result: D3 ag, D3 antag, ATXN2 expr inh, ATXN viability)
CCOC(=O)/C(C#N)=C1/SC(CC)C(=O)N1c1ccc(C)cc1 (centres undefined)	D3 antag -57

High-throughput results deposited in PubChem BioAssay by National Center for Advancing Translational Sciences (NCATS).
